# Results taken from PubChem BioAssay (NCATS).
# Results filed as inconclusive are left out. Activity calls are given as the source filed them. The call rests on the fitted dose curve; in most records, active means well fitted inhibition curve with a large enough effect; inconclusive means small, poorly fitted or top-dose-only effect; inactive means flat fitted curve, though single readings scatter.
# Test system: HEK293
# Assay: Cytotoxic Profiling of Annotated Libraries Using Quantitative High-Throughput Screening (AID 1296008); further: nearly all actives have a fitted effect of over 60% in size
# Settings: Five cell lines viability, CellTiter-Glo ATP luminescence, 48-72 h; max response: stronger effect = lower value
# Procedure, shortened: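 Compounds were pin-transferred onto cells and incubated 48 or 72 hr at 37 degree Celsius, 95% humidity. CellTiter-Glo was added, plates sat 10 min at room temperature, then ATP-coupled luminescence was imaged as the viability read-out.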
# On the % scale 0 is the no-effect control and ±100 the full control effect; potency means the concentration at half of the fitted maximal effect.
Structure (SMILES),max response,Potency
Cc1cc(C(N)=O)ccc1-n1c(CCC(=O)O)ccc1-c1ccc(-n2ccnc2)cc1,-3.97% (inactive),–
CC(=O)O[C@@H]1[C@@H](O)[C@H](C)O[C@@H](O[C@H]2[C@@H]3C=CO[C@@H](O[C@@H]4O[C@H](CO)[C@@H](O)[C@H](O)[C@H]4O)[C@@H]3[C@@]3(CO)O[C@@H]23)[C@@H]1OC(=O)/C=C/c1ccccc1,2% (inactive),–
COc1cc(Br)c(Nc2nc(-c3c(C)nc4ncccn34)cs2)c(Br)c1,–,5.8 µM (active)
C=C1C[C@]23C[C@H]1CC[C@H]2[C@]1(C)CCC[C@@](C)(C(=O)O)[C@H]1[C@@H]3C(=O)O,-6% (inactive),–
CN(C)C/C=C/C(=O)Nc1cc2c(Nc3ccc(F)c(Cl)c3)ncnc2cc1OC1CCOC1 (stereo unspecified),–,5.8 µM (active)
O=C(CCCCN1CCOCC1)Nc1ccc(-c2cccnc2)cc1,0.956% (inactive),–
CCC[C@@H]1O[C@@H]2C[C@H]3[C@@H]4CCC5=CC(=O)C=C[C@]5(C)[C@H]4[C@@H](O)C[C@]3(C)[C@]2(C(=O)CO)O1,0.791% (inactive),–
O=C(O)COCCN1CCN([C@H](c2ccccc2)c2ccc(Cl)cc2)CC1,-2.41% (inactive),–
C[C@H](NC(c1cccc(C[P+](=O)O)c1)[C@H](C)O)c1ccc(Cl)c(Cl)c1 (stereo partly specified),-17.8% (inactive),–
CC1(C)CC[C@]2(C(=O)O)CC[C@]3(C)C(=CCC4[C@@]5(C)CC[C@H](O[C@@H]6O[C@H](C(=O)O)[C@@H](O[C@@H]7OC[C@@H](O)[C@H](O)[C@H]7O)[C@H](O)[C@H]6O)C(C)(C)C5CC[C@]43C)C2C1O (stereo partly specified),2.41% (inactive),–
CC(=O)C12OC(C)(C)OC1CC1C3CCC4=CC(=O)C=CC4(C)C3(F)C(O)CC12C (stereo unspecified),-19.2% (inactive),–
CC1(C)CCCC2(C)C=C(C(=O)O)C(O)CC12 (stereo unspecified),-6.67% (inactive),–
C/C=C/c1ccc2oc(-c3ccc(O)c(OC)c3)c(C)c2c1,-4.11% (inactive),–
COc1c2c(c(C)c3c1C(=O)OC3)O[C@@]1(C)CCC3(C(C)(C)O)OC(=O)CC[C@]3(C)[C@H]1C2 (stereo partly specified),-0.697% (inactive),–
COc1ccc(Cl)c(Nc2nc3ccccc3nc2NS(=O)(=O)c2cccc(NC(=O)C(C)(C)N)c2)c1,-13.5% (inactive),–
C=C1C(OC(=O)/C(C)=C\C)[C@@]23CCC4[C@@](C)(CCC[C@@]4(C)C(=O)O)C2CC[C@H]1C3OC(C)=O (stereo partly specified),-4.19% (inactive),–
CC(=O)OC1C(O)C2C(C)C3=CC(=O)OC3(O)CC2C2(C)CCCC(C)(CO)C12 (stereo unspecified),-10% (inactive),–
C[C@@H]1O[C@@H](O[C@H]2[C@H](O)[C@@H](O)[C@H](OC[C@H]3O[C@@H](OC(=O)[C@]45CCC(C)(C)C[C@H]4C4=CCC6[C@@]7(C)CC[C@H](O[C@@H]8OC[C@H](O)[C@H](O[C@@H]9O[C@H](CO)[C@@H](O)[C@H](O)[C@H]9O)[C@H]8O)[C@@](C)(CO)C7CC[C@@]6(C)[C@]4(C)CC5)[C@H](O)[C@@H](O)[C@@H]3O)O[C@@H]2CO)[C@H](O)[C@H](O)[C@H]1O (stereo partly specified),-14.9% (inactive),–
C=CC1C(OC2OC(CO)C(O)C(O)C2O)OC=C2C(=O)N3C(C(=O)O)Cc4c([nH]c5ccccc45)C3CC21 (stereo unspecified),0.732% (inactive),–
O=C1N=C(N2CCOCC2)CN1c1ccc(Cl)cc1,-16.9% (inactive),–
Cc1cc2c(F)c(Oc3ncnn4cc(OCC(C)O)c(C)c34)ccc2[nH]1 (stereo unspecified),–,5.8 µM (active)
COc1cc(/C=C/C(=O)OC[C@H]2O[C@@](CO)(O[C@H]3O[C@H](CO)[C@@H](O)[C@H](O)[C@H]3O)[C@@H](OC(=O)/C=C/c3ccc(O)c(OC)c3)[C@@H]2O)ccc1O,4.27% (inactive),–
CC1=CC(=O)CC(C)(CO)C1(O)/C=C/C(C)O[C@@H]1O[C@H](CO)[C@@H](O)[C@H](O)[C@H]1O (stereo partly specified),-1.52% (inactive),–
OC[C@H]1O[C@@H](OCCc2ccccc2)[C@H](O[C@@H]2OC[C@](O)(CO)[C@H]2O)[C@@H](O)[C@@H]1O,-11.4% (inactive),–
COc1ccc(/C=C/C(=O)O[C@H]2[C@H](O[C@H]3[C@@H]4C=CO[C@@H](O[C@@H]5O[C@H](CO)[C@@H](O)[C@H](O)[C@H]5O)[C@@H]4[C@@]4(CO)O[C@@H]34)O[C@@H](C)[C@H](O)[C@H]2OC(C)=O)cc1,-1.88% (inactive),–
COc1cc(O)c([C@@H](CC(=O)N2CC(C)CC(C)C2)c2ccc3c(c2)OCO3)c(OC)c1 (stereo partly specified),-5.89% (inactive),–
